These results are taken from ChEMBL document CHEMBL1157539, “Thousands of chemical starting points for antimalarial lead identification” (Nature, 2010).

This test concerns Plasmodium falciparum. Briefly: GSK_TCMDC: Inhibition of Plasmodium falciparum 3D7 in whole red blood cells, using parasite LDH activity as an index of growth. Test compounds present at 2uM. Type of test: functional.
Consider `Br.CC1(C)NC(N)=NC(=N)N1OCC1CCCCC1`, for which the Inhibition (usually the drop in the measured response relative to a control, in per cent) was 94%.
Compound `Cc1cc(CN2CC[C@H](NC(=O)c3ccc(Cl)c(Cl)c3)C2)ccc1OCCN1CCCC1.O=C(O)C(F)(F)F` had an Inhibition of 100%.
For the compound `COc1cc(NC(=O)/C=C/c2ccc(-c3ccccc3)cc2)ccc1OCCN(C(C)C)C(C)C.Cl`, the Inhibition is on record as 94%.
To `COc1cc2ccccc2c(CON2C(=N)N=C(N)NC2(C)C)c1OC.Cl` belongs 96%; to `O=C(N[C@@H](CC1CCCCC1)C(=O)NCCN1CCCC1)c1ccc(O)c(-c2cccc(C(F)(F)F)c2)c1`, 99%; to `N#Cc1ccccc1C1CCN(C2CCC(Nc3cc(-c4cccnc4)ccn3)CC2)CC1` (stereo not given), 100%.
The figure for `CC(=O)Nc1ccc(C(=O)Nc2cccc(-c3ccc(-c4nc5ccccc5[nH]4)s3)c2)cn1` is 100%; for `Cc1cccc(S(=O)(=O)Nc2cccc(CCN3CCC(N4CCCCC4)CC3)c2)c1` it is 87%; for `CN(C)CC(O)COc1ccc(Nc2ncc([N+](=O)[O-])c(Nc3ccccc3O)n2)cc1.O=C(O)C(F)(F)F` (stereo not given) it is 100%.
To `COc1cc2nc(N3CCC(CNC(=O)c4ccc(-c5ccc(C(=O)N(C)C)cc5O)cc4)CC3)nc(N)c2cc1OC` belongs 100%.
Consider `O=C(Nc1ccc(-c2cccc(-c3nc4cc(C(F)(F)F)ccc4[nH]3)c2)cc1)c1cccnc1`, for which the Inhibition came out at 100%.
Turning to `CCC1(c2ccccc2)N=C(N)N(CCCc2ccccc2)C1=O` (stereo not given), the Inhibition is listed as 90%.
Regarding `CN(C)CCOc1ccc(-c2cc(-c3ccncc3)c(-c3ccc(Cl)c(O)c3)[nH]2)cc1.Cl`, the Inhibition was found to be 98%.
For the compound `Br.CC1(C)NC(N)=NC(=N)N1OCCCCOc1ccccc1`, the Inhibition is 95%.
In the case of `CCN1C(=O)N(CCC(C)C)C2(CCN(Cc3ccc(OC)cc3O)CC2)C1=O`, the Inhibition amounted to 89%.
`N#Cc1cccc(Nc2nccc(Nc3ccc(Oc4ccccc4)cc3)n2)c1` came in with an Inhibition of 94%.
In the case of `Br.CC(C)(Cc1ccc(Cl)cc1)NCCCCCCNCCc1ccc(O)c(O)c1`, the Inhibition is 90%.
On to `O=C(C1COc2ccccc2O1)N(CCCn1ccnc1)Cc1csc(-c2ccc(CNCc3ccccc3)cc2)n1.O=C(O)C(F)(F)F` (stereo not given), for which the Inhibition is listed as 100%.
Regarding `CCCCCN1CCCC1CNS(=O)(=O)c1ccc(C(=O)Nc2cccc(C(F)(F)F)c2)cc1.O=C(O)C(F)(F)F` (stereo not given), the Inhibition worked out at 95%.
The figure for `Cc1cc(N[C@@H](Cc2ccccc2)C(=O)NC2CCCC2)nc(NCCc2cccs2)n1.O=C(O)C(F)(F)F` is 99%; for `c1ccc(CN2CCN(c3cc(-c4cncc(-c5ccccc5)c4)nc(-c4ccccc4)n3)CC2)cc1` it is 88%.
Turning to `C[C@H](Cc1ccc(OCCCCCOc2ccc(C[C@@H](C)NC[C@H](O)c3cccc(Cl)c3)cc2)cc1)NC[C@H](O)c1cccc(Cl)c1.Cl`, the Inhibition was determined as 99%.
Regarding `CN1CCCC(CN2CCN(Cc3cccc(-c4csc(-c5nc6ccccc6[nH]5)c4)c3)CC2)C1.O=C(O)C(F)(F)F` (stereo not given), the Inhibition is given as 100%.
Turning to `O=C(Nc1cccc(C(F)(F)F)c1)Nc1ccc2nonc2c1`, the Inhibition was found to be 98%.
In the case of `Cc1cc(N[C@@H](CC(C)C)C(=O)Nc2ccccc2)nc(NCCc2ccc(F)cc2)n1.O=C(O)C(F)(F)F`, the Inhibition is 100%.
As to `COc1ccc2ncc(F)c(CCN3CC(O)C(CNCc4ccccc4)C3)c2n1.Cl` (stereo not given), the Inhibition is on record as 89%.
To `Cc1cc(C)n(-c2nc(Nc3cccc(C(F)(F)F)c3)nc(-n3nc(C)cc3C)n2)n1` belongs 99%; to `CC(=O)Nc1ccc(C(=O)Nc2cccc(-c3csc(-c4nc5ccccc5[nH]4)c3)c2)cn1`, 100%; to `CCN(CC)Cc1cc(Nc2ccnc3cc(Cl)ccc23)ccc1O.Cl.Cl.Cl`, 100%.
`CN(Cc1ccc(NC(=O)CCC2CCN(C(=O)/C=C/c3ccc(Cl)c(Cl)c3)CC2)cc1)C1CCOCC1` came in with an Inhibition of 94%.
The compound `CCCN1CCN(CCCNC(=O)c2cc3c(Cl)nc4ccc(C)cc4c3s2)CC1` came in with an Inhibition of 97%.
`COc1ccc(CN2CCCN(Cc3ccc(C(=O)Nc4ccc(Cl)cc4)cc3)CC2)cc1.O=C(O)C(F)(F)F` returned an Inhibition of 91%.
The figure for `O=C(Nc1ccc(Cn2ncc(N3CCNCC3)c(Cl)c2=O)cc1)Nc1ccc(-c2ccccc2)cc1.O=C(O)C(F)(F)F` is 98%; for `Cc1cccc(CNc2nc(C)cc(N[C@@H](Cc3ccccc3)C(=O)NCc3cccc(F)c3)n2)c1.O=C(O)C(F)(F)F` it is 100%.
`Cc1noc(C)c1-c1cccc(CNCc2cccc(-c3cccc(-c4nc5cccc(C)c5[nH]4)c3)c2)c1.O=C(O)C(F)(F)F` came in with an Inhibition of 100%.
